In publication PMC10668032, “Altered binding affinity of SIX1-Q177R correlates with enhanced WNT5A and WNT pathway effector expression in Wilms tumor”:
In all, about 33,000 sequences were measured (“e-score”: median about -0.053, highest 2% from about 0.38 on). Many of the other results were omitted from the sample, so the highest values are more common in it than they were.

What follows are sequences tested against T1, SIX1 homeodomain (reference allele) (human, UniProt Q15475 108-198) (assay: universal protein binding microarray; Universal all-10-mer PBM (8x60K, AMADID 030236), 300 nM GST-tagged protein, Alexa Fluor 488 anti-GST; buffer, salt, pH and temperature not stated (as in Berger); high values mean tight binding). Conditions: protein: ivt; tags: N-terminal GST; dsDNA, one strand shown.
T1 sequence: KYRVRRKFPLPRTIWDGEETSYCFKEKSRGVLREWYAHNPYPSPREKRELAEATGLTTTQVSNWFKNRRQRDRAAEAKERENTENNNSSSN
Outline: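 Duplicate protein binding microarrays (universal 'all 10-mer', 8×60K format) were incubated with GST-tagged homeodomains at 300 nM final concentration. Binding was quantified as 8-mer E-scores with the Universal PBM Analysis Suite.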

Which binding signal does the source give for GATATGGA here?
Its binding signal is 0.423 ± 0.00533 E-score.

With GTGTGTGA as the sequence, how does the binding signal read?
The binding signal was 0.174 ± 0.0383 E-score.

Which binding signal does the source give for ATCGAAGA here?
The binding signal was 0.293 ± 0.0315 E-score.

With ATCGTCTG as the sequence, how does the binding signal read?
Its binding signal is 0.162 ± 0.0451 E-score.

With CTATCCGA as the sequence, how does the binding signal read?
The binding signal was 0.33 ± 0.00993 E-score.

ACACCTGA was tested. Which binding signal did it give?
Its binding signal is 0.281 ± 0.0355 E-score.

For ATCGCTGG, which binding signal is on record?
The binding signal was 0.23 ± 0.00422 E-score.

CGTCTAAG was tested. Which binding signal did it give?
The binding signal was 0.193 ± 0.0194 E-score.

How did the binding signal turn out when GACAATCC was run?
The binding signal was 0.18 ± 0.0145 E-score.

Which binding signal does the source give for AGACCCGG here?
Its binding signal is 0.214 ± 0.0594 E-score.

For ATCACCTA, which binding signal is on record?
The binding signal was 0.232 ± 0.0325 E-score.

ATCTTACC was tested. Which binding signal did it give?
The binding signal was 0.296 ± 0.0402 E-score.

CGATATTA was tested. Which binding signal did it give?
Its binding signal is 0.365 ± 0.045 E-score.

With ATACCGCC as the sequence, how does the binding signal read?
The binding signal was 0.418 ± 0.0211 E-score.

How did the binding signal turn out when CGCATATA was run?
The binding signal was 0.158 ± 0.0261 E-score.

With CAGATGAG as the sequence, how does the binding signal read?
Its binding signal is 0.203 ± 0.0236 E-score.

How did the binding signal turn out when GTGGTGTA was run?
Its binding signal is 0.286 ± 0.0221 E-score.

GAAACACC was tested. Which binding signal did it give?
The binding signal was 0.189 ± 0.0066 E-score.

For GGTATTCA, which binding signal is on record?
The binding signal was 0.3 ± 0.0073 E-score.

How did the binding signal turn out when AGACGTAT was run?
Its binding signal is 0.319 ± 0.0844 E-score.

With ATTGAGTA as the sequence, how does the binding signal read?
The binding signal was 0.192 ± 0.0104 E-score.

With GATAATAC as the sequence, how does the binding signal read?
Its binding signal is 0.406 ± 0.0398 E-score.

For TCGGATAA, which binding signal is on record?
The binding signal was 0.336 ± 0.0635 E-score.

Which binding signal does the source give for CGGATGTA here?
The binding signal was 0.151 ± 0.0426 E-score.

For AGTATGAT, which binding signal is on record?
Its binding signal is 0.2824 ± 0.000431 E-score.

CGGTATGA was tested. Which binding signal did it give?
Its binding signal is 0.225 ± 0.00643 E-score.

CTCGATGA was tested. Which binding signal did it give?
The binding signal was 0.165 ± 0.00668 E-score.

For GATAGGCC, which binding signal is on record?
The binding signal was 0.209 ± 0.0213 E-score.

With GCTGTATA as the sequence, how does the binding signal read?
Its binding signal is 0.232 ± 0.0591 E-score.

AGATACGC was tested. Which binding signal did it give?
Its binding signal is 0.349 ± 0.00878 E-score.

Which binding signal does the source give for ATCGAGCG here?
Its binding signal is 0.156 ± 0.0113 E-score.

GAGATATA was tested. Which binding signal did it give?
Its binding signal is 0.359 ± 0.0685 E-score.

How did the binding signal turn out when GATATGAA was run?
Its binding signal is 0.259 ± 0.0356 E-score.

Which binding signal does the source give for ATTACATC here?
Its binding signal is 0.248 ± 0.072 E-score.

CCCGGAGA was tested. Which binding signal did it give?
Its binding signal is 0.169 ± 0.0421 E-score.

With GTGATCGA as the sequence, how does the binding signal read?
The binding signal was 0.159 ± 0.103 E-score.

With ATATCCTG as the sequence, how does the binding signal read?
The binding signal was 0.394 ± 0.0206 E-score.

For GATCATGA, which binding signal is on record?
Its binding signal is 0.273 ± 0.0126 E-score.

With ATATCACA as the sequence, how does the binding signal read?
Its binding signal is 0.432 ± 0.0476 E-score.

Which binding signal does the source give for ATAGATGA here?
Its binding signal is 0.287 ± 0.0197 E-score.

GATCAAAA was tested. Which binding signal did it give?
Its binding signal is 0.234 ± 0.0678 E-score.

AAGGTATA was tested. Which binding signal did it give?
Its binding signal is 0.272 ± 0.131 E-score.

For ACCCAATA, which binding signal is on record?
The binding signal was 0.158 ± 0.0255 E-score.

For GTAGGCCA, which binding signal is on record?
The binding signal was 0.17 ± 0.0671 E-score.

Which binding signal does the source give for TACATGTA here?
The binding signal was 0.176 ± 0.041 E-score.

Which binding signal does the source give for ACCTGCTA here?
Its binding signal is 0.2283 ± 0.000693 E-score.

How did the binding signal turn out when ATATCGCA was run?
Its binding signal is 0.42 ± 0.0293 E-score.

With CGATCCTC as the sequence, how does the binding signal read?
The binding signal was 0.333 ± 0.00326 E-score.

With ACTCAGGG as the sequence, how does the binding signal read?
The binding signal was 0.266 ± 0.0829 E-score.

For AACCATAT, which binding signal is on record?
Its binding signal is 0.303 ± 0.013 E-score.

Which binding signal does the source give for GAGTGATC here?
The binding signal was 0.336 ± 0.0148 E-score.

ATACGAAG was tested. Which binding signal did it give?
Its binding signal is 0.199 ± 0.0115 E-score.

With AACTATAC as the sequence, how does the binding signal read?
The binding signal was 0.24 ± 0.0587 E-score.

CAGATATG was tested. Which binding signal did it give?
The binding signal was 0.315 ± 0.0384 E-score.

For AGGTATAA, which binding signal is on record?
The binding signal was 0.242 ± 0.0818 E-score.

How did the binding signal turn out when CGGATCAA was run?
Its binding signal is 0.417 ± 0.0173 E-score.

With GATCTGAC as the sequence, how does the binding signal read?
The binding signal was 0.238 ± 0.00706 E-score.

ATATGATA was tested. Which binding signal did it give?
The binding signal was 0.443 ± 0.0314 E-score.

TGAGATCA was tested. Which binding signal did it give?
The binding signal was 0.33 ± 0.0117 E-score.

For CAGATCCC, which binding signal is on record?
Its binding signal is 0.295 ± 0.0571 E-score.

CTATCGGA was tested. Which binding signal did it give?
Its binding signal is 0.289 ± 0.00216 E-score.

Which binding signal does the source give for CCAATACC here?
The binding signal was 0.324 ± 0.0157 E-score.

How did the binding signal turn out when CGGATATC was run?
The binding signal was 0.473 ± 0.0121 E-score.

AGCGTATC was tested. Which binding signal did it give?
Its binding signal is 0.411 ± 0.0267 E-score.

For CGATGCAG, which binding signal is on record?
Its binding signal is 0.21 ± 0.0529 E-score.

How did the binding signal turn out when ACGGATCC was run?
The binding signal was 0.386 ± 0.0442 E-score.

For CATTGATC, which binding signal is on record?
The binding signal was 0.265 ± 0.000601 E-score.

With CGGATGAG as the sequence, how does the binding signal read?
Its binding signal is 0.183 ± 0.049 E-score.

For CGGATCAG, which binding signal is on record?
The binding signal was 0.443 ± 0.0116 E-score.

With AGATCAAT as the sequence, how does the binding signal read?
Its binding signal is 0.3827 ± 0.00302 E-score.

For GGATATCC, which binding signal is on record?
The binding signal was 0.4671 ± 0.00165 E-score.

ACCGATCC was tested. Which binding signal did it give?
Its binding signal is 0.382 ± 0.0237 E-score.

Which binding signal does the source give for ATCTCGAG here?
Its binding signal is 0.215 ± 0.0177 E-score.

With CTATACCC as the sequence, how does the binding signal read?
The binding signal was 0.369 ± 0.00624 E-score.

How did the binding signal turn out when CTATCATA was run?
The binding signal was 0.341 ± 0.0419 E-score.

With GATCCCTA as the sequence, how does the binding signal read?
Its binding signal is 0.3831 ± 0.000778 E-score.

With CAATACTC as the sequence, how does the binding signal read?
The binding signal was 0.297 ± 0.043 E-score.

With AGTATTAA as the sequence, how does the binding signal read?
Its binding signal is 0.233 ± 0.112 E-score.

With TATCTCCA as the sequence, how does the binding signal read?
Its binding signal is 0.282 ± 0.0362 E-score.

ACACCTGG was tested. Which binding signal did it give?
The binding signal was 0.172 ± 0.0558 E-score.

ATACGGAT was tested. Which binding signal did it give?
Its binding signal is 0.4254 ± 0.00356 E-score.

CAGTATAC was tested. Which binding signal did it give?
Its binding signal is 0.295 ± 0.0256 E-score.

For ACCGATAT, which binding signal is on record?
The binding signal was 0.396 ± 0.00927 E-score.

CATCTATC was tested. Which binding signal did it give?
The binding signal was 0.211 ± 0.0124 E-score.

With CATACCTA as the sequence, how does the binding signal read?
The binding signal was 0.174 ± 0.0329 E-score.

With AGATCGGC as the sequence, how does the binding signal read?
Its binding signal is 0.216 ± 0.0174 E-score.

GAATAATC was tested. Which binding signal did it give?
Its binding signal is 0.209 ± 0.0094 E-score.

Which binding signal does the source give for AAGGATCA here?
The binding signal was 0.383 ± 0.00738 E-score.

For CCGATCCC, which binding signal is on record?
Its binding signal is 0.412 ± 0.0499 E-score.
